# Results taken from PubChem BioAssay AID492998 (Southern Research Specialized Biocontainment Screening …, 2010).
# Screen size: about 2,300 compounds; about 550 (24%) were called active. The rule behind the calls is not given here. Only a sample is shown. Measured potencies and affinities stand elsewhere.
# Assay: Vero E6 cell cytotoxicity, dose response, cytotoxicity control for non-replicating M. tuberculosis project, secondary assay (AID 492998)
# Conditions: series mostly up to 20 µM
row,Structure (SMILES),outcome
1,CCOC(=O)CC(NS(=O)(=O)Cc1ccccc1)c1ccc(C)cc1 (stereo not drawn),inactive
2,CCOC(=O)COn1c2c(c3c4no[n+]([O-])c4ccc31)CCCC2,inactive
3,COC(=O)c1ccccc1NC(=O)C1CC(c2ccc(F)cc2)=NO1 (stereo not drawn),inactive
4,COc1cc(/C=C2/C(=O)NN(c3cccc(C)c3)C2=O)ccc1OC(=O)c1ccco1,inactive
5,O=C(Oc1cccc2cccnc12)c1cccc(-n2cnnn2)c1,inactive
6,Cc1nc2ccc(NC(=O)c3ccc([N+](=O)[O-])cc3[N+](=O)[O-])cc2s1,inactive
7,CCN(CC)CCNC(=O)c1[nH]c2ccc(OCc3ccccc3)cc2c1C,inactive
8,CSc1ccccc1NC(=O)c1cc(C(C)C)on1,inactive
9,O=C(COc1ccc(-c2ccccc2)cc1)Nc1cccnc1,inactive
10,O=C(OCC(=O)N1CCCCC1)c1cc2ccccc2cc1O,inactive
11,CCOC(=O)c1cc2cc3ccccc3cc2oc1=O,inactive
12,CCOC(=O)COc1ccc(C(=O)c2ccccc2)c(O)c1,inactive
13,Cc1ccn2nc(S(=O)(=O)Nc3c(F)cccc3F)nc2n1,inactive
14,CN(C)CC/C=C1\c2cc(Cl)ccc2Sc2cc(F)c(F)cc21,inactive
15,CCn1cc(/C=N\NC(=O)c2ccc(F)cc2)cn1,inactive
16,Cn1c(NC(=O)c2ccccc2)nc2ccccc21,inactive
17,COc1ccc(C(=O)Nc2ccccc2C(=O)N/N=C/c2ccco2)cc1,inactive

row,Structure (SMILES),outcome
1,Nc1nc2ccccc2n1C(=O)c1ccc(F)cc1,inactive
2,Cc1nc2ccc(NC(=O)COc3cccc(F)c3)cc2s1,inactive
3,O=C(COC(=O)c1cccc([N+](=O)[O-])c1)NCc1cccs1,inactive
4,COc1ccc(CN2CCC(C(=O)Nc3ccc(Oc4cccnc4)cc3)CC2)c(C)c1C,inactive
5,CSCCOC(=O)COc1ccc(/C=N/NC(=O)c2c(Cl)cnn2C)cc1,inactive
6,O=C(COc1ccc(Br)cc1)N/N=C1/SCC(=O)N1Cc1ccco1,inactive
7,O=C(C/C=N\OCc1ccc([N+](=O)[O-])cc1)Nc1ccc(Br)cc1,inactive
8,COc1ccccc1CCNC(=O)c1ccc(C)o1,inactive
9,NC1=NC[C@H](Cc2ccc(O)cc2)N1CCc1cccc2ccccc12,inactive
10,Cc1ccc(NCCC(=O)c2cccs2)cc1,inactive
11,O=C(N/N=C/C=C/c1ccccc1)c1ccccn1,inactive
12,CCCCCCCC(=O)N/N=C(/C)c1c(O)cc(C)oc1=O,inactive
13,CCc1ccc(/C=N/NC(=O)c2ccccn2)cc1,inactive
14,Cc1ccc(-c2noc(CCCC(=O)Nc3cccnc3)n2)cc1,inactive
15,CCCCCCCC(=O)NNC(=O)c1ccc(F)cc1,inactive
16,CCCc1cc(C(=O)Nc2ccccc2SC)no1,inactive
